From PubChem BioAssay
VCAM1 TNFa inh = inhibitors of TNFa-induced VCAM1 expression, primary screen, imaging, HUVEC, TNFa stimulus, immunofluorescence; 95,000 compounds, 0.48% hits; AID 802, 2007; inhibition, % at 2 µM; HUVEC TNFa-induced VCAM-1 immunofluorescence, high-content imaging;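 active = inhibition above the batch mean plus 3 SD, with images confirmed as a hit by eye, cut at about 37% in these data; inconclusive = inhibition above that limit but hit not confirmed in images; inactive = inhibition not above that limit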
HUVEC tox IL1B = cytotoxicity in IL-1B stimulated HUVEC, primary screen, cytotoxicity control for IL-1B NFkB translocation project, imaging, Hoechst nuclear count, IL-1B stimulus | HUVEC cell count loss | 94,000 compounds, 0.41% hits | cell count reduction, % at 2 µM;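 active = cell count reduction more than 3 SD above the screen-wide mean, cut at about 70% in these data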
IL1B NFkB inh = inhibitors of IL-1B driven NFkB p65 nuclear import, primary screen, imaging, HUVEC, IL-1B stimulus, high-content imaging; HUVEC IL-1B NFkB p65 nuclear translocation imaging; inhibition, % at 2 µM; 94,000 compounds, 0.43% hits; AID 796, 2007;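 active = inhibition above about 30% together with a positive call from visual inspection of the well image, limit read from the data; inconclusive = inhibition above a set limit but visual check negative; inactive = inhibition not above a set limit, visual check negative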;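 also: nuclear over cytoplasmic p65 intensity ratio measured by imaging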
NFkB transloc pot = enhancers of NFkB p65 translocation in HUVEC – imaging, IL-1B stimulus, high-content imaging, primary screen; HUVEC IL-1B NFkB p65 nuclear translocation imaging; activation, % at 2 µM; 94,000 compounds, 0.3% hits;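 active = activation above 40%, about the mean plus 3 SD, also judged a hit on visual image review; inconclusive = activation above 40% but not a hit on visual review; inactive = activation not above 40% and no visual hit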;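 also: percent activation is computed from the nuclear over cytoplasmic p65 intensity ratio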
TNFa cytotox = cytotoxicity in TNFa-stimulated HUVEC, primary screen, cytotoxicity control for VCAM1 expression modulator project, imaging, Hoechst nuclei count. HUVEC TNFalpha-stimulated, Hoechst cell count. cell count reduction, % at 2 µM. 93,000 compounds, 0.17% hits. AID 848, 2007;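 active = cell count reduction exceeding the screen mean by over 5 SD, scaled to untreated wells per plate, cut at about 78% in these data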;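 also: cells counted after 24 h of TNF alpha exposure following the 1 h pretreatment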
Each line names hits and unclear results; the compound was inactive in the other large screens. This is a sample that favours compounds with a hit; in the whole collection about 1.5% have one here.

CC(C)NC1CS(=O)(=O)CC1O (configuration not stated)	VCAM1 TNFa inh inconclusive, TNFa cytotox 100.0
O=C(O/N=C1/CCCc2occc21)c1ccccc1	HUVEC tox IL1B 72
CCOc1cccc(C2C(C(=O)c3ccc(C)o3)=C(O)C(=O)N2Cc2ccncc2)c1 (configuration not stated)	IL1B NFkB inh 30
Cc1sc(NC(=O)c2ccco2)nc1-c1ccccc1	none
Cc1oc2cc3c(C(=O)N4CCCCC4)c(C)oc3cc2c1C(=O)N1CCCCC1	VCAM1 TNFa inh 89, TNFa cytotox 80
CCOC(=O)c1ccc(NC(=O)CCc2nc(-c3cccc(C)c3)no2)cc1	HUVEC tox IL1B 87.1, IL1B NFkB inh 99.0
CCN=C1SC(C(=O)Nc2ccccc2)CC(=O)N1CC (configuration not stated)	none
Cc1cccc(OCCN2CSC(=S)N(C)C2)c1	VCAM1 TNFa inh 43
CC(=O)N1CCN(Cc2nc3cc(NC(=O)c4ccccc4)ccc3n2C)CC1	none
CCOC(=O)c1c(NC(=O)Cc2cccs2)sc2c1CCCC2	none
N#C/C(=C/c1ccc(N2CCCCCC2)o1)c1cccc(F)c1	none
O=C(C1CCC(=O)N1Cc1ccccc1Cl)N1CCN(c2ccc(F)cc2)CC1 (configuration not stated)	HUVEC tox IL1B 78
Cn1c(=O)c(=O)n(C)c2cc(S(=O)(=O)Nc3ccc4c(c3)OCCO4)ccc21	none
COc1cc(-c2nnc(SC(C)C(=O)Nc3c(C)n(C)n(-c4ccccc4)c3=O)o2)cc(OC)c1OC (configuration not stated)	none
OCCSc1nnc(Nc2ccccc2)s1	TNFa cytotox 78
CC1CN(c2ccc(S(=O)(=O)N3CCOCC3)cn2)CC(C)O1 (configuration not stated)	IL1B NFkB inh 40
CCOC(=O)Cc1csc(NC(=O)c2ccc(Br)s2)n1	HUVEC tox IL1B 89
CCOC(=O)Cn1nc(-c2ccc(F)cc2)oc1=O	none
CN(c1ccc(C(=O)Nc2ccccc2C(=O)N2CCCC2)cc1)S(C)(=O)=O	HUVEC tox IL1B 82 (no result: TNFa cytotox)
CCOC(=O)C1=C(c2ccccc2)OC(N)=C(C#N)C1c1ccco1 (configuration not stated)	VCAM1 TNFa inh 69
Cc1ccc(CNC(=O)CCNC(=O)c2ccco2)cc1	none
O=c1c2ccccc2nc(CSc2ncnc3nc[nH]c23)n1-c1cccc(C(F)(F)F)c1	none
Cc1cc(OC(=O)c2ccc(Cl)cc2Cl)nc(C)n1	none
Cc1cccc(OCCCN2CCCCCC2)c1	none
O=C(N/N=C/c1ccncc1)c1ccccc1	VCAM1 TNFa inh 62
COc1cnn(-c2ccccc2)c(=O)c1SCc1ccc(Cl)c(Cl)c1	none (no result: HUVEC tox IL1B, IL1B NFkB inh, NFkB transloc pot)
CCOC(=O)c1oc2ccccc2c1NC(=O)Cc1cccs1	VCAM1 TNFa inh 83
NC(=S)N/N=C/c1ccc(-c2ccc(Cl)c(Cl)c2)o1	VCAM1 TNFa inh 67.8
CC(O)CNc1nc2ccccc2n1CC(=O)NCCc1ccc(Cl)cc1 (configuration not stated)	none
NC(=S)N/N=C\c1ccc(-c2cccc(Cl)c2Cl)o1	VCAM1 TNFa inh 80.2
CCOC(=O)c1nc2cc3n(c(C)c-2c1C)C(C)C(CC)=C3C (configuration not stated)	none
CCOC(=O)c1cnn(-c2nc(CC)nc3sc4c(c23)CCC4)c1N	VCAM1 TNFa inh 92
CCCC(C(=O)NC1CCCC1)N(CCCN1CCOCC1)C(=O)c1snc(C(N)=O)c1N (configuration not stated)	VCAM1 TNFa inh 78.3
CC(NC(=O)c1ccccc1NC(=O)c1ccco1)C(=O)O (configuration not stated)	none
CCCC(C(=O)NC1CCCC1)N(CC1CCCO1)C(=O)c1snc(C(N)=O)c1N (configuration not stated)	none
CCOC(=O)c1cnc(SCC(=O)Nc2ccc(N3CCOCC3)c(Cl)c2)nc1N	none
O=C1c2ccccc2CN1CCNS(=O)(=O)c1ccc(Cl)cc1	HUVEC tox IL1B 92, IL1B NFkB inh 98
COC(=O)c1cc(=O)nc2sccn12	NFkB transloc pot 42
